# Values without a mark were called inactive. Inconclusive results are not listed. A call without a number means that no potency is given here. The source made the active and inactive calls. Unless noted, calls follow the shape of the dose curve; as a rule, active = well fitted curve in the direction sought with a large enough effect; inconclusive = small, poorly fitted or top-dose-only effect, or another doubt; inactive = no such curve, though single readings can be large; an effect the other way counts as inactive or inconclusive.
# Columns and labels:
# Furin (Homo sapiens) = Furin (Homo sapiens) (UniProt P09958); assay: Furin counterscreen qHTS for Zika virus inhibitors (AID 1347149); also: nearly all actives have a fitted effect of over 70% in size; also: potency is read from the fitted curve at half-maximal effect;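 as to activity change, negative = inhibition: purified recombinant full-length human furin enzyme at 5 nM; fluorescence gain from furin cutting a BOC-RVRR-AMC peptide substrate over 15 min; top concentration of the series differs between compounds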
# Procedure, shortened: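 Counterscreen measures cleavage of 2 microM BOC-RVRR-AMC, below its ~15 microM Km, by 5 nM full-length human furin at pH 7.0 after a 15-min compound preincubation. Inhibition derives from the 15-min fluorescence increase at 37C.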
# [1] = tested on: Zika virus NS2B-NS3 protease (linked construct); assay: Confirmatory screen NINDS AMC qHTS for Zika virus inhibitors (AID 1347152); also: nearly all actives have a fitted effect of over 70% in size; also: potency is read from the fitted curve at half-maximal effect;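 as to activity change, negative = inhibition: AMC fluorescence gain from cleaved Bz-Nle-KRR-AMC substrate over 15 min; top concentration of the series differs between compounds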
# Procedure, shortened: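 Purified NS2B-NS3 protease with NS2B hydrophilic domain linked to NS3 protease domain by flexible linker, 1 nM final in 10 mM Tris-HCl pH 8.0, 0.01% Tween 20. Compounds preincubated 15 min, room temperature; Bz-Nle-KRR-AMC 10 microM (Km 18.3 µM); 15-min fluorescence change, 4-parameter Hill fit.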
# [2] = tested on: Zika virus NS2B-NS3 protease (unlinked complex); assay: Confirmatory screen GU AMC qHTS for Zika virus inhibitors (AID 1347153); also: nearly all actives have a fitted effect of over 70% in size
# Procedure, shortened: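 Fluorescence change (ex 340/em 450 nm) over 15 min, ~20% substrate conversion, normalized to no-inhibitor and no-enzyme controls, then Hill-fitted. Unlinked protease at 25 nM; AMC peptide 10 µM.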
# [3] = tested on: Zika virus NS2B-NS3 protease; assay: Primary screen GU AMC qHTS for Zika virus inhibitors (AID 1347154); also: potency is read from the fitted curve at half-maximal effect; nearly all actives have a fitted effect of over 70% in size
# Procedure, shortened: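 Unlinked Zika NS2B hydrophilic domain/NS3 protease domain noncovalent complex (25 nM final) in 10 mM Tris-HCl pH 8.0, 0.01% Tween 20, with AMC peptide substrate. Fluorescence (ex 340, em 450 nm) change over 15 min, room temperature; percent inhibition fitted to 4-parameter Hill equation.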
# [4] = Confirmatory screen NINDS Rhodamine qHTS for Zika virus inhibitors (AID 1347161);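 also: purified Zika NS2B-NS3 protease with linked NS2B cofactor domain and Rhodamine110 peptide substrate; nearly all actives have a fitted effect of over 60% in size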
# Procedure, shortened: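 qHTS dose-response: 25 nM linked protease, pH 8.0 Tris/Tween buffer, cpd titration, 15 min RT preinc, 1.5 microM Rhod110 peptide, 15 min reaction (~15% conversion), Ex480/Em540; 4-parameter Hill fit.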
# [5] = Vero cells viability qHTS for Zika virus inhibitors (AID 1347167)
# Procedure, shortened: (§1)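 To flag cytotoxic protease inhibitors, viability is measured by ATP-dependent luminescence (CellTiter Glo) after cells attached overnight receive compound for 24 to 48 hours in DMEM with 4% FBS.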
# [6] = HepG2 cells viability qHTS for Zika virus inhibitors (AID 1347168)
# Procedure, shortened: as §1
# [7] = ZIKV-mCherry secondary qHTS for Zika virus inhibitors (AID 1347158); also: top concentration of the series differs between compounds
# Procedure, shortened: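 Read-out is percent infection: mCherry-positive Vero cells (nuclear-proximal intensity >450 RFU, 3 SD above negative controls) counted by high-content imaging of Hoechst-stained, PFA-fixed wells after 48-72 h with ZIKV-mCherry at MOI 1 and compound.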
# [8] = tested on: Zika virus NS2B-NS3 protease (linked construct); assay: 384 well plate NINDS Rhodamine confirmatory qHTS for Zika virus inhibitors (AID 1347164);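 also: fluorescence from protease cleavage of Ac-LKRR-rhodamine 110 substrate; potency is read from the fitted curve at half-maximal effect; nearly all actives have a fitted effect of over 65% in size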
# Procedure, shortened: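 Linked protease at a final 5 nM, 30 nM or 60 nM was preincubated ~15 min with compounds, then given 10 microM Ac-LKRR-Rhodamine 110. Fluorescence (ex 485/em 538 nm) after 25 min in the dark at room temperature.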
# [9] = biological target: Lysosomal acid glucosylceramidase (Homo sapiens) (UniProt P04062); assay: Glucocerebrosidase-p2 (AID 348; in the data active = potency below about 10 µM; also: potency is read from the fitted curve at half-maximal effect); conditions: purified GBA, blue fluorogenic substrate, 40 min
# Procedure, shortened: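 Normal human glucocerebrosidase (0.2 nM) with blue fluorogenic substrate (80 uM final) in citrate/phosphate pH 5.9 with 10mM sodium taurocholate, 0.01% tween-20; 40 min RT, NaOH/glycine stop; fluorescence Ex 365/Em 440; AC50 from a titration from 0.6 nM upwards.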
# [10] = AP1 Signaling Pathway (AID 357; active = well fitted curve in either direction with a large enough effect, not every such curve was filed as active;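 also: ME-180 reporter cells stimulated with EGF at its EC50 level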); conditions: ME-180 (cervical carcinoma) AP-1-bla reporter, EGF-induced, beta-lactamase ratio, 5 h; at 7.69 µM (top of the series)
# Procedure, shortened: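 Read-out was the 460nm/530nm emission ratio (excitation 405nm) after CCF4 loading for 2.5 hours at room temperature. Cells carried an AP-1-driven beta-lactamase reporter, were stimulated with EC50 EGF plus compound for 5 hours, and AC50 values came from titrations.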
# [11] = biological target: Glucocorticoid receptor (Homo sapiens) (UniProt P04150); assay: GR-GFP Redistribution (AID 450;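 active = compounds whose dose series gives a full or clear partial fitted curve of increased nuclear translocation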; also: potency is read from the fitted curve at half-maximal effect); conditions: U2OS GR-GFP nuclear translocation, laser cytometry, 2 h
# [12] = biological target: Glucocorticoid receptor (Homo sapiens) (UniProt P04150); assay: GR-EFC Redistribution (AID 451; calls by dose curve; also: potency is read from the fitted curve at half-maximal effect); conditions: CHO-K1 GR-EFC translocation, beta-gal luminescence, 2 h
# Procedure, shortened: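 CHO-K1 cells stably expressing nuclear-localized β-gal enzyme acceptor and GR fused C-terminally to the enzyme donor fragment; ligand-driven nuclear translocation restores β-gal by complementation. Compounds titrated up to 46 uM final, 2 h at 37 °C; luminescence read.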
# [13] = biological target: Mitogen-activated protein kinase 10 (Mus musculus) (UniProt Q61831); assay: JNK3 AlphaScreen Assay (AID 530; active = well fitted curve in either direction with a large enough effect, not every such curve was filed as active;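 also: kinase came from lysate of stimulated human HepG2 cells; signal reports phosphorylation of biotinylated GST-cJun 1-79 at Ser73 with 10 µM ATP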)
# Procedure, shortened: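 Biotinylated GST-cJun(1-79) served as substrate for JNK3 in HepG2 lysates stimulated with IL-1beta and TNF-alpha. ATP was 10 uM final, pH 7.6. Ser73 phosphorylation was quantified by AlphaScreen (680 nm excitation).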
# [14] = biological target: 3',5'-cyclic-AMP phosphodiesterase 4B (Homo sapiens) (UniProt Q07343); assay: qHTS Assay for Inhibitors of PDE-IV (AID 607; active = well fitted activation curve with a large enough effect in the main read-out, with a control signal flat, not every such curve was filed as active)
# Procedure, shortened: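 The readout is membrane depolarisation from a cAMP-sensing CNG channel, detected with a potential dye at ex 535/em 590. Cells were HEK293-derived (endogenous PDE-IV) at 1000 cells/well, titrated up to 22.9 uM final.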
# [15] = Primary qHTS for small molecule stabilizers of the endoplasmic reticulum resident proteome: Secreted ER Calcium Modulated Protein (SERCaMP) assay (AID 1508630)
# Procedure, shortened: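 The SH-SY5Y reporter protocol was run at 3 concentrations up to 38.3 uM (primary) or 11 concentrations (follow-up): 16 h compound, 100 nM thapsigargin for 4 h, then extracellular luciferase luminescence.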
# [16] = Tertiary RLuc qRT-PCR qHTS assay for Zika virus inhibitors (AID 1347169); also: top concentration of the series differs between compounds; nearly all actives have a fitted effect of over 55% in size
# Procedure, shortened: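 Vero cells (1,000 per well) plated overnight at 37 degrees C, treated with compound in DMSO, then infected with recombinant ZIKV-RLuc (Cambodian) at MOI 1-2 for 48-72 hrs. Live-cell Renilla luciferase substrate added; luminescence read after 1-1.5 hrs.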
# Sequence of Furin (Homo sapiens) (P09958 whole entry, looked up): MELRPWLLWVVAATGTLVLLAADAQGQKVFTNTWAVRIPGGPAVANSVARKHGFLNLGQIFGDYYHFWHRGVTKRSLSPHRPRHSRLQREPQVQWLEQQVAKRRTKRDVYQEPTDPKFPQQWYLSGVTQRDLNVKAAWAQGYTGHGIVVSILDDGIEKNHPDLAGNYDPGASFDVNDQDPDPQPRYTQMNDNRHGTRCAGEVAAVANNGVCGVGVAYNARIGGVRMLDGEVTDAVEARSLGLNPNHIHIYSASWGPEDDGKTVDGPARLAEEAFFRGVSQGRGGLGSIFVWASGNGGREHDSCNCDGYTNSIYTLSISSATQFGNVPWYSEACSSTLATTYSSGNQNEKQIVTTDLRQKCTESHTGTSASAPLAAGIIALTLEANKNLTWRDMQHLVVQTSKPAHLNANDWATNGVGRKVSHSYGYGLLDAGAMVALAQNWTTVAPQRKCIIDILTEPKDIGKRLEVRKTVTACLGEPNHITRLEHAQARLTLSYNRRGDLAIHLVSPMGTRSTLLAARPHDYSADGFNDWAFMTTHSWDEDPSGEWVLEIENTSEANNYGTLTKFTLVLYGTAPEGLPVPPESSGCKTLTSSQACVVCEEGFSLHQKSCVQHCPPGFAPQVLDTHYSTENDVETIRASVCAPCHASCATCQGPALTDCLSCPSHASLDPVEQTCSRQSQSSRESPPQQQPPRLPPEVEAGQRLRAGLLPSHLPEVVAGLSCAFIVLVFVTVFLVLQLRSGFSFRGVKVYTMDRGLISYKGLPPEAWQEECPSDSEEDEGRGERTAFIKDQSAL
# Sequence of Glucocorticoid receptor (Homo sapiens) (P04150 whole entry, looked up, the tested form may be a part): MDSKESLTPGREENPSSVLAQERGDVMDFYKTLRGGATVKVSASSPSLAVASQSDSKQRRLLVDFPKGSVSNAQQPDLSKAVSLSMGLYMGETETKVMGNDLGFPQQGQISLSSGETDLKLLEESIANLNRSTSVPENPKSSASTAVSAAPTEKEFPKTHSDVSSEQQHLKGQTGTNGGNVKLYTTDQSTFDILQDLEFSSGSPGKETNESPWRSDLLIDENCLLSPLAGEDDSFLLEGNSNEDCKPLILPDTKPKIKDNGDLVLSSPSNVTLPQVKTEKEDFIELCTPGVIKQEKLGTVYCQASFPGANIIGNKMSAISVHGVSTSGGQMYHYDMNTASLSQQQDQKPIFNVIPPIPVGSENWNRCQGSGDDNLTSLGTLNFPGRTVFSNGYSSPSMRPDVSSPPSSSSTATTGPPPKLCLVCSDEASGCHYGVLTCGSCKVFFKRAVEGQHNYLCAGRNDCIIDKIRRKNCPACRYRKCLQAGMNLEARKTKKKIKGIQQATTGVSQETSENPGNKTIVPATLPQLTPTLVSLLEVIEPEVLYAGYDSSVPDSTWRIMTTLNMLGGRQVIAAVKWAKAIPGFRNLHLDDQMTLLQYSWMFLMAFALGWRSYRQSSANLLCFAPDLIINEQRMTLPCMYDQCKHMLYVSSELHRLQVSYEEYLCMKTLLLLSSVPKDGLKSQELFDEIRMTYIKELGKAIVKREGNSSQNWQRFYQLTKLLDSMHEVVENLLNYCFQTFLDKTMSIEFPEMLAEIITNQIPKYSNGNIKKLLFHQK
# Sequence of Lysosomal acid glucosylceramidase (Homo sapiens) (P04062 whole entry, looked up): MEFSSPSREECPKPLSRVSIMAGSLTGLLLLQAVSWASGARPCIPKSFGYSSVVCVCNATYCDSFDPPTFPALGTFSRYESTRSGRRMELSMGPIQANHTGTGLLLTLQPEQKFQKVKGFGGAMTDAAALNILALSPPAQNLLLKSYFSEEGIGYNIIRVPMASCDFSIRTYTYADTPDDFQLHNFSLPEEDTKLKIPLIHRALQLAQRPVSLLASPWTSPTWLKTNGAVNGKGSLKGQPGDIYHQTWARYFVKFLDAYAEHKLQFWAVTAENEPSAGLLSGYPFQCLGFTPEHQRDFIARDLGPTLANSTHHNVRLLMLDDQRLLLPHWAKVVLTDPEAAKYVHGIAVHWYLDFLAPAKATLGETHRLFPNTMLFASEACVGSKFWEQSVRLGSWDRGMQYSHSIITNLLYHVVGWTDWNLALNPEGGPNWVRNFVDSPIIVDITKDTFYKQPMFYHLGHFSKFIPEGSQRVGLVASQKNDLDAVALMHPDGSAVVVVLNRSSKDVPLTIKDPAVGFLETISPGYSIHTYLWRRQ
# Sequence of 3',5'-cyclic-AMP phosphodiesterase 4B (Homo sapiens) (Q07343 whole entry, looked up): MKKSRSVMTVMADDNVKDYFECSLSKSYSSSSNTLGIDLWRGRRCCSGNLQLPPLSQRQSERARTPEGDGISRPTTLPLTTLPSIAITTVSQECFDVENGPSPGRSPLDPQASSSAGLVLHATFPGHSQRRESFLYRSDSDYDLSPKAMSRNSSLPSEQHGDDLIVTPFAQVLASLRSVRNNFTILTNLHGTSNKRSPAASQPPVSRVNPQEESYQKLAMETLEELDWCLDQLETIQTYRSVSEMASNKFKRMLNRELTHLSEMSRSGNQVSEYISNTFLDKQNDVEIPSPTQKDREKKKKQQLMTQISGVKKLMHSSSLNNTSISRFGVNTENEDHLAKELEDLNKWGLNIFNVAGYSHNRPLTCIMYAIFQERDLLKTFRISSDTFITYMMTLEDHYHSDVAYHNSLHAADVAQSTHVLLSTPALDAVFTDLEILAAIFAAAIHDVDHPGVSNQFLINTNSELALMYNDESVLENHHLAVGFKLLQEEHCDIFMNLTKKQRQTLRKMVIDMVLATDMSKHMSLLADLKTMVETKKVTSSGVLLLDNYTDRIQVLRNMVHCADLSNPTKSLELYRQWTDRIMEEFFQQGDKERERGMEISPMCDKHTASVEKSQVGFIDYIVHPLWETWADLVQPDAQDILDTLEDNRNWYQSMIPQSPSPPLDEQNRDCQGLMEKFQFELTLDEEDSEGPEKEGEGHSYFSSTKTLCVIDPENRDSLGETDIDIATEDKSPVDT
structure (smiles),measurement,setting,value
COc1ccc(-c2ccnc(N[C@H]3CO[C@H]4[C@@H]3OC[C@@H]4NS(=O)(=O)c3ccc4ccccc4c3)n2)cc1,Potency,Furin (Homo sapiens),inactive
same,Potency,[1],inactive
same,Potency,[2],inactive
CCOC(=O)O[C@H](C)OC(=O)C1N2C(=O)[C@H](NC(=O)[C@H](N)c3ccccc3)C2SC1(C)C (stereo partly drawn),Potency,Furin (Homo sapiens),inactive
same,Potency,[1],inactive
same,Potency,[2],inactive
same,Potency,[3],26.7 µM (active)
same,Potency,[4],inactive
same,Potency,[5],inactive
same,Potency,[6],inactive
O=C(O)c1cccc(-c2cccc(C(F)(F)F)c2)c1,Potency,Furin (Homo sapiens),inactive
same,Potency,[1],inactive
same,Potency,[2],inactive
same,Potency,[7],inactive
same,Potency,[8],501 µM (active)
Cc1c2ccccc2c(CSC(=N)N)c2ccccc12,Potency,[9],1.39 µM (active)
same,"activity change, negative = inhibition",[10],-16.8%
same,Potency,[11],> 46 µM
same,Potency,[12],> 9.22 µM
same,"activity change, negative = inhibition",[13],27.8% [at 11.4 µM]
same,Potency,[14],inactive
same,Potency,Furin (Homo sapiens),inactive
same,Potency,[1],inactive
same,Potency,[2],inactive
same,Potency,[3],21.2 µM (active)
same,Potency,[4],inactive
same,Potency,[5],inactive
same,Potency,[15],inactive
O=C(O)COc1ccc(-c2nccc3c2C(=O)N(Cc2cccc(C(F)(F)F)c2)CC(COc2ccc(OC(F)(F)F)cc2)O3)cc1 (stereo not drawn),Potency,Furin (Homo sapiens),49.4 µM (active)
same,Potency,[1],22.1 µM (active)
same,Potency,[2],22.1 µM (active)
same,Potency,[8],25.1 µM (active)
same,Potency,[16],inactive

# — PubChem BioAssay (NCATS)
